Experimental findings from article PMC9911399, “Two distinct binding modes provide the RNA-binding protein RbFox with extraordinary sequence specificity” are described below.

Positions count from the first letter of the chain named. Over roughly 16,000 sequences, “ka relative to ugcaugu” has its median near 0.0091; the highest 2% begin near 0.032. The sample as a whole holds a higher share of the highest values than the screen did.

First the molecules themselves.
B1: GACUGGA (DNA:RNA)
RNA: GGGAGACCGGAAUUCAGAUUGUCCGACUGGAUUAAAUCCCGUCGUAGCCACCA
DNA 1: CAATCTGAATTCCGGTCTCCC
DNA 2: TGGTGGCTACGACGGGATT
B2: AUGUUUG (DNA:RNA)
RNA: B1 RNA with G25A, A26U, C27G, G29U, G30U, A31G
DNA 1: CAATCTGAATTCCGGTCTCCC
DNA 2: TGGTGGCTACGACGGGATT
B3: AUCAGUG (DNA:RNA)
RNA: B1 RNA with G25A, A26U, U28A, G30U, A31G
DNA 1: CAATCTGAATTCCGGTCTCCC
DNA 2: TGGTGGCTACGACGGGATT
B4: AGUUGGA (DNA:RNA)
RNA: B1 RNA with G25A, A26G, C27U
DNA 1: CAATCTGAATTCCGGTCTCCC
DNA 2: TGGTGGCTACGACGGGATT
B5: ACGCCGG (DNA:RNA)
RNA: B1 RNA with G25A, A26C, C27G, U28C, G29C, A31G
DNA 1: CAATCTGAATTCCGGTCTCCC
DNA 2: TGGTGGCTACGACGGGATT
B6: GAGGGUG (DNA:RNA)
RNA: B1 RNA with C27G, U28G, G30U, A31G
DNA 1: CAATCTGAATTCCGGTCTCCC
DNA 2: TGGTGGCTACGACGGGATT
B7: UGUUCUC (DNA:RNA)
RNA: B1 RNA with G25U, A26G, C27U, G29C, G30U, A31C
DNA 1: CAATCTGAATTCCGGTCTCCC
DNA 2: TGGTGGCTACGACGGGATT
B8: AGAUUUA (DNA:RNA)
RNA: B1 RNA with G25A, A26G, C27A, G29U, G30U
DNA 1: CAATCTGAATTCCGGTCTCCC
DNA 2: TGGTGGCTACGACGGGATT
B9: GCGCCAC (DNA:RNA)
RNA: B1 RNA with A26C, C27G, U28C, G29C, G30A, A31C
DNA 1: CAATCTGAATTCCGGTCTCCC
DNA 2: TGGTGGCTACGACGGGATT
B10: GUGGUGG (DNA:RNA)
RNA: B1 RNA with A26U, C27G, U28G, G29U, A31G
DNA 1: CAATCTGAATTCCGGTCTCCC
DNA 2: TGGTGGCTACGACGGGATT
B11: GUCGUGG (DNA:RNA)
RNA: B1 RNA with A26U, U28G, G29U, A31G
DNA 1: CAATCTGAATTCCGGTCTCCC
DNA 2: TGGTGGCTACGACGGGATT
B12: GUGGUUG (DNA:RNA)
RNA: B1 RNA with A26U, C27G, U28G, G29U, G30U, A31G
DNA 1: CAATCTGAATTCCGGTCTCCC
DNA 2: TGGTGGCTACGACGGGATT
B13: CUGGAUG (DNA:RNA)
RNA: GGGAGACCGGAAUUCAGAUUGUCCCUGGAUGUUAAAUCCCGUCGUAGCCACCA
DNA 1: CAATCTGAATTCCGGTCTCCC
DNA 2: TGGTGGCTACGACGGGATT
B14: CUGGAGA (DNA:RNA)
RNA: B13 RNA with U30G, G31A
DNA 1: CAATCTGAATTCCGGTCTCCC
DNA 2: TGGTGGCTACGACGGGATT
B15: CCCUGGA (DNA:RNA)
RNA: B1 RNA with G25C, A26C
DNA 1: CAATCTGAATTCCGGTCTCCC
DNA 2: TGGTGGCTACGACGGGATT
B16: UGGAUUU (DNA:RNA)
RNA: B13 RNA with C25U, U26G, G28A, A29U, G31U
DNA 1: CAATCTGAATTCCGGTCTCCC
DNA 2: TGGTGGCTACGACGGGATT
B17: UGGGGGA (DNA:RNA)
RNA: B1 RNA with G25U, A26G, C27G, U28G
DNA 1: CAATCTGAATTCCGGTCTCCC
DNA 2: TGGTGGCTACGACGGGATT
B18: UGGGAUG (DNA:RNA)
RNA: B13 RNA with C25U, U26G
DNA 1: CAATCTGAATTCCGGTCTCCC
DNA 2: TGGTGGCTACGACGGGATT
B19: UGCGAUG (DNA:RNA)
RNA: B13 RNA with C25U, U26G, G27C
DNA 1: CAATCTGAATTCCGGTCTCCC
DNA 2: TGGTGGCTACGACGGGATT
B20: UGCGAUC (DNA:RNA)
RNA: B13 RNA with C25U, U26G, G27C, G31C
DNA 1: CAATCTGAATTCCGGTCTCCC
DNA 2: TGGTGGCTACGACGGGATT
B21: UGGAUGU (DNA:RNA)
RNA: B13 RNA with C25U, U26G, G28A, A29U, U30G, G31U
DNA 1: CAATCTGAATTCCGGTCTCCC
DNA 2: TGGTGGCTACGACGGGATT
B22: UGGGAGA (DNA:RNA)
RNA: B13 RNA with C25U, U26G, U30G, G31A
DNA 1: CAATCTGAATTCCGGTCTCCC
DNA 2: TGGTGGCTACGACGGGATT
B23: CGGAUGU (DNA:RNA)
RNA: B13 RNA with U26G, G28A, A29U, U30G, G31U
DNA 1: CAATCTGAATTCCGGTCTCCC
DNA 2: TGGTGGCTACGACGGGATT
B24: UGCGCGA (DNA:RNA)
RNA: B1 RNA with G25U, A26G, U28G, G29C
DNA 1: CAATCTGAATTCCGGTCTCCC
DNA 2: TGGTGGCTACGACGGGATT
B25: CGUCGAU (DNA:RNA)
RNA: B13 RNA with U26G, G27U, G28C, A29G, U30A, G31U
DNA 1: CAATCTGAATTCCGGTCTCCC
DNA 2: TGGTGGCTACGACGGGATT
B26: AGGUGGG (DNA:RNA)
RNA: B1 RNA with G25A, A26G, C27G, A31G
DNA 1: CAATCTGAATTCCGGTCTCCC
DNA 2: TGGTGGCTACGACGGGATT
B27: CCUAAUC (DNA:RNA)
RNA: B13 RNA with U26C, G27U, G28A, G31C
DNA 1: CAATCTGAATTCCGGTCTCCC
DNA 2: TGGTGGCTACGACGGGATT
B28: CCCUUAA (DNA:RNA)
RNA: B1 RNA with G25C, A26C, G29U, G30A
DNA 1: CAATCTGAATTCCGGTCTCCC
DNA 2: TGGTGGCTACGACGGGATT
B29: AACGCGA (DNA:RNA)
RNA: B1 RNA with G25A, U28G, G29C
DNA 1: CAATCTGAATTCCGGTCTCCC
DNA 2: TGGTGGCTACGACGGGATT
B30: UCAGGUU (DNA:RNA)
RNA: B13 RNA with C25U, U26C, G27A, A29G, G31U
DNA 1: CAATCTGAATTCCGGTCTCCC
DNA 2: TGGTGGCTACGACGGGATT
B31: ACUCGCA (DNA:RNA)
RNA: B1 RNA with G25A, A26C, C27U, U28C, G30C
DNA 1: CAATCTGAATTCCGGTCTCCC
DNA 2: TGGTGGCTACGACGGGATT

This experiment deals with T1, RBFOX1 RRM (Homo sapiens, UniProt Q9NWB1 109-208).
T1 sequence: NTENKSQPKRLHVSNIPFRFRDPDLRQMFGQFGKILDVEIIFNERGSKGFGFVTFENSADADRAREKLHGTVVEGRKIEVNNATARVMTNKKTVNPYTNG
Put plainly: EMSA; HiTS-Eq, 1 nM pool, 10 min; buffer printed only for the single-RNA assays: 10 mM Tris pH 7.5, 150 mM NaCl, 3.4 mM EDTA, 0.001% NP-40, 30 C. The settings on record: tags: His6 N-terminal (pET28a); label: 5' 32P. Put shortly: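 Purified wild-type or mutant RbFox RRM at increasing concentrations was equilibrated with 1 nM of 5′-radiolabelled RNA carrying 7 randomized nucleotides for 10 min in 50 µL. Unbound RNA was separated by 8% native PAGE and sequenced. Relative association constants came from read-count changes of each RNA species compared with the control reaction, normalised to the cognate motif.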
For orientation: Mobility shift assays separate free from complexed probe on a gel.
Take B1: the binding signal is 0.0138 KA relative to UGCAUGU.
The value for B2 was 0.0211 KA relative to UGCAUGU; that for B3 was 0.00865 KA relative to UGCAUGU.
To B4 belongs 0.00398 KA relative to UGCAUGU; to B5, 0.00777 KA relative to UGCAUGU; to B6, 0.0242 KA relative to UGCAUGU.
B7: the binding signal was 0.0181 KA relative to UGCAUGU.
The value for B8 was 0.00707 KA relative to UGCAUGU.
For B9, the binding signal was 0.00734 KA relative to UGCAUGU.
The value for B10 was 0.0237 KA relative to UGCAUGU.
B11: the binding signal is 0.0185 KA relative to UGCAUGU.
To B12 belongs 0.0321 KA relative to UGCAUGU; to B13, 0.0353 KA relative to UGCAUGU; to B14, 0.0188 KA relative to UGCAUGU.
As to B15, the binding signal was 0.013 KA relative to UGCAUGU.
To B16 belongs 0.0242 KA relative to UGCAUGU; to B17, 0.0155 KA relative to UGCAUGU; to B18, 0.0414 KA relative to UGCAUGU.
As to B19, the binding signal was 0.0369 KA relative to UGCAUGU.
To B20 belongs 0.0166 KA relative to UGCAUGU.
B21: the binding signal was 0.0494 KA relative to UGCAUGU.
Turning to B22, the binding signal is 0.025 KA relative to UGCAUGU.
Consider B23, for which the binding signal is 0.0261 KA relative to UGCAUGU.
To B24 belongs 0.0211 KA relative to UGCAUGU.
The value for B25 was 0.00831 KA relative to UGCAUGU; that for B26 was 0.0126 KA relative to UGCAUGU; that for B27 was 0.00151 KA relative to UGCAUGU.
The value for B28 was 0.00271 KA relative to UGCAUGU; that for B29 was 0.00453 KA relative to UGCAUGU.
For B30, the binding signal is 0.0129 KA relative to UGCAUGU.
The value for B31 was 0.0123 KA relative to UGCAUGU.
